Results: PubChem BioAssay
Unmarked numbers belong to inactive results. Active and inactive are the calls of the source.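 Rule for the calls: active = mean inhibition over 43.08%, the solvent-only control mean plus 3 SD; inactive = the rest.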

What follows are compounds tested against Nuclear receptor coactivator 3 (Homo sapiens) (UniProt Q9Y6Q9) (assay: NCOA3 GAL4-fusion reporter inhibition – cell-based, luminescence, quadruplicate, confirmation (AID 588792;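 note: 0% = DMSO treated cells and 100% = gossypol at 36 µM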)). Conditions: HEK293 GAL4-SRC3 luciferase reporter, at 3.6 µM, hits give high values.
Chain of Nuclear receptor coactivator 3 (Homo sapiens) (Q9Y6Q9 whole entry, looked up, the tested form may be a part): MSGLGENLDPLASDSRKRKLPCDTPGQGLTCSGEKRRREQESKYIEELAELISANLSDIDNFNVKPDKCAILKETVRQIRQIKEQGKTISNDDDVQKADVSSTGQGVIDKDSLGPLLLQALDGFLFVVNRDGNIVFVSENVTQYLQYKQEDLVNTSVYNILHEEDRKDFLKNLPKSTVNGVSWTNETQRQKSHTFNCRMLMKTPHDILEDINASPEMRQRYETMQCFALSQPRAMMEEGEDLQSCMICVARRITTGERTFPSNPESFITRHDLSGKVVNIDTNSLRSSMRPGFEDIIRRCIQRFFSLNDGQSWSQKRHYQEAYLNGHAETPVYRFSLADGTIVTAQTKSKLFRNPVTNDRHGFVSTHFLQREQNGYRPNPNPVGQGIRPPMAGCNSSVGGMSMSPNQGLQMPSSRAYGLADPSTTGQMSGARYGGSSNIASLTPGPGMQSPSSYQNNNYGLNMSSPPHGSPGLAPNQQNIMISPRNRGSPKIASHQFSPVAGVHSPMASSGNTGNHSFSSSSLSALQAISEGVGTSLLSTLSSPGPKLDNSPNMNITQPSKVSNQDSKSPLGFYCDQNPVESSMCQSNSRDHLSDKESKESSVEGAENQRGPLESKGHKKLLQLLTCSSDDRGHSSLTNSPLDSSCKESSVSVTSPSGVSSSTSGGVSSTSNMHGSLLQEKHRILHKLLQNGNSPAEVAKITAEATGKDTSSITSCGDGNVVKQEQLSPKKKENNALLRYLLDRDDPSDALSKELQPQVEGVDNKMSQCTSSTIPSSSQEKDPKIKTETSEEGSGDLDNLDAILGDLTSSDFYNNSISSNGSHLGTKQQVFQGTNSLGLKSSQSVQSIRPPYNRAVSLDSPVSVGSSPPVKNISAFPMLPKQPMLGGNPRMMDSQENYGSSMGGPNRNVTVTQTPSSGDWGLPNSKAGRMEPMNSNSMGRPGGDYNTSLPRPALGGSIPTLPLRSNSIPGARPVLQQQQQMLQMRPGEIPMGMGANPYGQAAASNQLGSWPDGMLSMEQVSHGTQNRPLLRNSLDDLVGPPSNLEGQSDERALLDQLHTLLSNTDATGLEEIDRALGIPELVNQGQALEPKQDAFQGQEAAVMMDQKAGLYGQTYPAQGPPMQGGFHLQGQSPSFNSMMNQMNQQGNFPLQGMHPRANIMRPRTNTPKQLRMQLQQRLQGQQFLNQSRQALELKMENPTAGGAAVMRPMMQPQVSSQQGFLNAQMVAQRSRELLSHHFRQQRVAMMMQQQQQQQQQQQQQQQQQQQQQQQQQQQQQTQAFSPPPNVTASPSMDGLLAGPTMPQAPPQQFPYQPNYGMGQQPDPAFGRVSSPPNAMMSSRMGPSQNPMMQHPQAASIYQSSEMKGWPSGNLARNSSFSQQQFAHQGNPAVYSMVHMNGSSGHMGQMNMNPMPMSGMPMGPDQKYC

Row | SMILES | inhibition
1 | CC(C)[C@H]1C(=O)O[C@H](C(C)C)C(=O)N(C)[C@@H](C(C)C)C(=O)O[C@H](C(C)C)C(=O)N(C)[C@@H](C(C)C)C(=O)O[C@H](C(C)C)C(=O)N1C | 75% (active)
2 | Cc1cccc(C)c1-n1nnnc1C(CCc1ccccc1)N1CCC(n2c(=O)[nH]c3ccccc32)CC1 (stereo not drawn) | 40.6%
3 | CNC(=O)c1cccn(Cc2cccc(C(F)(F)F)c2)c1=O | 19.5%
4 | CCN(CCCl)c1cc(CN(C)C)cc(NC(=O)c2ccc(C(=O)Nc3cc(CN(C)C)cc(N(CC)CCCl)c3)cc2)c1 | 94.8% (active)
5 | CC/C(=N\Nc1ccccc1)c1c(O)[nH]c(=O)[nH]c1=O | 14.7%
6 | N#CC(C#N)=NNc1ccc(-n2ccc(C(F)(F)F)n2)cc1 | 49.1% (active)
7 | CNC(=O)c1cccn(Cc2cc(C(F)(F)F)cc(C(F)(F)F)c2)c1=O | 28.4%
8 | C=C1C(=O)[C@@]23C[C@H]4[C@@H]5[C@@]6(C)CCC[C@@]57[C@@H]2[C@@H](O)[C@@H]1C[C@H]3[C@H]7N4C6 | 3.71%
9 | CCCCCCCn1c(=O)c(C(=O)Nc2cnccn2)c(O)c2ccccc21 | -22.1%
10 | COc1cccc(C(c2nnnn2-c2ccc3c(c2)OCCO3)N2CCC(n3c(=O)[nH]c4ccccc43)CC2)c1OC (stereo not drawn) | 26.6%
11 | CCCCn1c(O)c(C(C)=Nc2ccc(C(=O)O)cc2)c(=O)[nH]c1=O | 1.79%
12 | CCCCNS(=O)(=O)c1ccc(OCC(=O)N2CCN(Cc3ccc4c(c3)OCO4)CC2)cc1 | 10.7%
13 | CC1=CC2/C=C(\C)CCC(O)C(O)/C=C/C(=O)C23C(=O)NC(CC(C)C)C3C1C (stereo not drawn) | 36%
14 | C[C@H]1CCC[C@@H](O)CCC/C=C/c2cc(O)cc(O)c2C(=O)O1 | 61.8% (active)
15 | O=c1[nH]c2ccccc2n1C1CCN(C(c2cc3ccccc3o2)c2nnnn2Cc2ccccc2)CC1 (stereo not drawn) | 59.9% (active)
16 | CCn1c(O)c(C=NCCN2CCOCC2)c(=O)n(CC)c1=S | 9.7%
17 | CC(=C1C(=O)c2ccccc2C1=O)N1CCN(CCN=Cc2c(O)n(C)c(=O)n(C)c2=O)CC1 | -8.5%
18 | Cc1cc(C)n(-c2ccc(NN=C(C#N)C#N)cc2)n1 | 43.3% (active)
19 | Cc1cc(C)cc(NC2=NCCCS2)c1 | -10.4%

Row | SMILES | inhibition
20 | CSCCC(c1nnnn1Cc1ccccc1)N1CCC(n2c(=O)[nH]c3ccccc32)CC1 (stereo not drawn) | 52.8% (active)
21 | CCCc1nc2ccc(Br)cc2c(=O)n1-c1ccc([N+](=O)[O-])c(C(F)(F)F)c1 | -13%
22 | O=c1[nH]c2ccccc2n1C1CCN(C(c2nnnn2Cc2ccccc2)C2CC2)CC1 (stereo not drawn) | 22.8%
23 | O=C(CSC1c2ccccc2-c2ccccc21)N/N=C/c1ccccc1O | 17.4%
24 | O=c1[nH]c2ccccc2n1C1CCN(C(CCc2ccccc2)c2nnnn2C2CCCC2)CC1 (stereo not drawn) | 23.4%
25 | CCn1nc(/C=C/c2ccccc2)nc2c(=O)n(C)c(=O)nc1-2 | 39.2%
26 | Cc1ccc(C[n+]2c(-c3ccc(C)cc3)cc(-c3ccc(C)cc3)cc2-c2ccc(C)cc2)cc1 | 91.3% (active)
27 | CSCCC(c1nnnn1-c1ccc2c(c1)OCCO2)N1CCC(n2c(=O)[nH]c3ccccc32)CC1 (stereo not drawn) | 15%
28 | O=c1[nH]c2ccccc2n1C1CCN(C(CCc2ccccc2)c2nnnn2-c2ccc3c(c2)OCCO3)CC1 (stereo not drawn) | 30.3%
29 | COc1ccc(-n2nnnc2C(c2cccc3ccccc23)N2CCC(n3c(=O)[nH]c4ccccc43)CC2)cc1 (stereo not drawn) | -24.1%
30 | C/C(=N\Nc1ccccc1)c1c(O)[nH]c(=O)[nH]c1=O | 0.35%
31 | Cc1[nH]nc2ccc(-c3cncc(OC[C@@H](N)Cc4c[nH]c5ccccc45)c3)cc12 | 98.5% (active)
32 | COC(=O)[C@@H]1[C@@H](C(=O)OC)C2(c3ccccc3-c3ccccc32)N(c2ccc(Cl)cc2)N1C#N | -0.96%
33 | C=C1C(C)C2C(Cc3ccccc3)NC(=O)C23OC(=O)/C=C/C(O)CCCC(C)C/C=C/C3C1O (stereo not drawn) | 10.6%
34 | COc1ccc(-n2c(O)c(C(C)=NCCCn3ccnc3)c(=O)[nH]c2=O)cc1 | 31.6%
35 | COc1cc2c(cc1O)C[C@H]1NCCc3cc4c(c-2c31)OCO4 | 32.3%
36 | Cc1cc2c(C(C)C)c(O)c(O)c(C=O)c2c(O)c1-c1c(C)cc2c(C(C)C)c(O)c(O)c(C=O)c2c1O | 5.58%
37 | O=c1[nH]c(=O)n(CCC2=CCCCC2)c(O)c1C=NC1CCN(Cc2ccccc2)CC1 | -0.53%
38 | COC(=O)C1CN(C#N)N(c2ccc(Cl)cc2)C12c1ccccc1-c1ccccc12 (stereo not drawn) | 13.6%
